The structures appear in SMILES notation. Screen size: about 69,000 compounds; about 8,600 (12%) showed an effect of 50% or more. For the sample, strong results were picked, then their nearest neighbours and some compounds at random.

The experiment concerns Plasmodium berghei. Put plainly: Screen against P. berghei liver stage (PbLuc), transformed with Luciferase, at 10uM. The settings on record: tested at 10 uM. The class given is functional, HepG2.
`COc1ccc(OC)c2c(C)cc(N(CCO)CCO)nc12`: the INHIBITION is reported as 1.79%. To `CCc1nc(C2CCCN2CCCS(=O)(=O)c2ccccc2)no1` (configuration not stated) belongs 51.2%. With `Cc1ccc(C)c(-n2nnnc2SCN2CCCCC2=O)c1`, the INHIBITION is given as 13.7%. To `Cc1cnc(N)c(C(=O)C2CCN(C(=O)c3ccccc3F)CC2)c1` belongs 56.9%; to `COC(=O)CCC(=O)N(Cc1ccc2cc[nH]c2c1)C1CC1`, -8.8%; to `O=C(Nc1cccc2c1CCCC2)c1cccc(CN2CC[C@H](O)C2)c1`, 37.6%.

Regarding `CC(Oc1cccc(Cl)c1)C(=O)Nc1cnn(CCN(C)C)c1` (configuration not stated), the INHIBITION was 60%. To `O=C(NCc1ccccc1Cn1cncn1)C1CC1` belongs 49.8%; to `Cc1nc2c(N3CCC(O)(Cn4ccnc4)CC3)ncnc2o1`, 29.7%; to `COc1cccc(OCC2CCCN(C(=O)CCCn3cccn3)C2)c1` (configuration not stated), 16.9%.

Turning to `Cc1noc(CS(=O)(=O)CC(=O)NC(C)c2ccccc2)n1` (configuration not stated), the INHIBITION is listed as 31.2%. To `O=C(CCC(=O)N1CCc2[nH]c3ccccc3c2C1)NCc1ccco1` belongs 1.41%. To `c1cnn(CC2CCCCN2Cc2nc(-c3ccoc3)no2)c1` (configuration not stated) belongs 31.8%. To `O=C(NCCNc1cnccn1)N1CCCC1` belongs 19.4%; to `CNC(=O)C1(c2cnccn2)CCCN1C(=O)c1ccccc1C` (configuration not stated), 30.4%; to `Cc1cc(C)cc(C(=O)N2CCN(C(=O)N(C)C)CC2(C)C)c1`, 18.6%. Consider `c1ccc2c3c([nH]c2c1)C(c1nn[nH]n1)CCC3` (configuration not stated), for which the INHIBITION is 26.4%.

On to `O=C([C@H]1CCCO1)N1CCN(CCn2cccn2)c2ncccc2C1`, for which the INHIBITION is listed as 30.3%. To `CC(=O)Nc1nc(C)c(S(=O)(=O)NCCc2cccnc2)s1` belongs 13%; to `Cc1n[nH]c(C)c1CN(C)C(C(=O)O)c1c(F)cccc1OC(C)C` (configuration not stated), 40.6%. To `CC(NC(=O)c1cccs1)C(=O)NCc1ccccn1` (configuration not stated) belongs 21.6%; to `Fc1cnc(N2CC[C@@H](N3CCOCC3)[C@@H]2Cc2ccncc2)nc1`, 21.6%. With `O=C1CCC[C@]2(CN(S(=O)(=O)N3CCOCC3)C[C@H]2c2cccnc2)N1` the figure was 41.5%; with `Cc1cc(-c2cc(-c3cc(CC(=O)O)cs3)nc(N)c2C#N)oc1C`, 33.9%; with `O=C(c1cc(Cl)c[nH]1)N1CCN(CCc2ccccn2)CC1`, 9.79%.

In the case of `CCN1CCN(Cc2c(C3CCCC3)[nH]c3ncccc23)CC1`, the INHIBITION is recorded as 20.4%. With `O=C(c1cn(-c2ccccc2)nn1)N1CCOCC(O)C1` (configuration not stated) the figure was -28.1%; with `COCc1ncc(CN2CCC3(CCC(=O)N(CC(C)O)C3)CC2)cn1` (configuration not stated), 55.2%; with `Cc1nc(C)n(CC2CCCN(Cc3cccc4c3OCCO4)C2)n1` (configuration not stated), 38.8%.

On to `CCN(Cc1ccc2c(c1)OCCO2)C(=O)NCc1nncn1CC`, for which the INHIBITION is reported as 11.4%. To `CN(C)Cc1nn(C)c2c1CN(C(=O)c1ccc[nH]1)C2` belongs -4.02%; to `CC(C)(C)OC(=O)NC(C)(C(N)=O)c1cccc(Cl)c1` (configuration not stated), 65.6%; to `CC(C)c1nc(-c2ccc(=O)[nH]n2)n(-c2ccc3c(c2)OCO3)n1`, 25.5%. To `CC1COCCN1C(=O)c1cnccn1` (configuration not stated) belongs 53.5%; to `Cc1nc[nH]c1CN1CCc2nc3scc(C)c3c(=O)n2CC1`, 26.8%. To `CN(C)Cc1cnc2n1CCN(C(=O)NCc1ccccc1)CC2` belongs 21.6%; to `COc1c(CNCc2ccnc(N3CCCC3)c2)c(C)nn1C`, -8.3%. For `CCOc1cc(=O)n2c(c1C(=O)OCc1cccc(C)c1)CCCC2`, the INHIBITION amounted to 43.8%.

Take `NC(CC1CCCC1)c1ccccc1` (configuration not stated): the INHIBITION worked out at 62.2%. To `Cc1cnn(C2CN(CC(O)c3ccc4c(c3)OCCO4)C2)c1` (configuration not stated) belongs 23.2%; to `CC(C)c1nnc2n1CCN(C(=O)c1cc3cc(F)ccc3[nH]1)C2`, 45.7%.

For `O=C(c1c[nH]nn1)N1CCN(C(c2ccccc2)C(F)(F)F)CC1` (configuration not stated), the INHIBITION is on record as -10.9%. With `CCc1nc(CN2CCCN(c3ncnc4ccccc34)CC2)no1` the figure was 86.8%; with `C=c1ccoc1=C1NN=C(CNCCn2cc(C)cn2)O1`, -25.9%. Consider `Cn1ccc(N2CCCC(NC(=O)c3ccsc3)C2=O)n1` (configuration not stated), for which the INHIBITION was determined as 72.5%. To `Cc1ccc(N(Cc2ccco2)C(=O)Cc2cc(=O)n(C)[nH]2)cc1` belongs 39.5%; to `Cc1cncnc1C1CCN(C(=O)CN(C)C)CC1`, -15.1%. Take `CN1CCCN(S(=O)(=O)c2cccc(C(=O)N3CCCCCC3)c2)CC1`: the INHIBITION was 36%. `O=C(Nc1cnn(CCN2CCOCC2)c1)c1ccccc1O`: the INHIBITION worked out at 55.9%. As for `CCc1nnc(CN2CCCN(C(=O)c3ccccn3)CC2)o1`, the INHIBITION was determined as -47.6%.

`Cc1ncsc1C(=O)N1CCCC1c1c(C)nn(C)c1Cl` (configuration not stated): the INHIBITION was -0.96%. With `Cc1nn(CC(O)CN2CCc3ccccc3C2)c(=O)c(C#N)c1C` (configuration not stated) the figure was -1.75%; with `Cc1c(CS(C)(=O)=O)cccc1NCCCC1CCCC1`, 74.8%; with `CC(CN1CC[C@@H]2CCCC[C@@H]2C1)n1cnc2ccccc21` (some centres not stated), 3.58%. To `COc1ccc(Oc2ncccc2F)cc1CN1CCCC1` belongs 74.8%; to `Cc1nc(C2CCCNC2)cc(N(Cc2c(C)nn(C)c2C)C2CC2)n1` (configuration not stated), -21.5%; to `Cc1csc(CNc2cccc(OCCN3CCCC3)c2)n1`, 28%.

Consider `CO[C@H]1CN(Cc2cc(F)ccc2F)CC[C@@]12CCCO2`, for which the INHIBITION was -9.27%.

As to `Cc1ccc2c(c1)C(=O)NCC1(CCN(C(=O)c3csc(C)c3)CC1)O2`, the INHIBITION is reported as -28.6%. With `O=C1OCC(CO)N1Cc1cccc(Cl)c1F` (configuration not stated) the figure was 28.7%; with `CCSCC(C)NCc1cc(-c2ccco2)on1` (configuration not stated), 13.7%; with `CN1CSC[C@H]1C(=O)N1CCC(CCc2ccccc2)CC1`, -29%. To `CN1CC(=O)N(c2ccccc2)CC12CCN(Cc1cccnc1)C2` (configuration not stated) belongs 8.47%; to `c1ccc(-n2cc(CN3CCCC3Cn3cncn3)nn2)cc1` (configuration not stated), 50.3%; to `CC(C)(O)c1cn(C2CCN(c3ncccc3Cl)CC2)nn1`, 25.7%. To `CNCCCNC1CCN(c2ccc(-n3ccnc3)cc2)CC1` belongs -7.2%; to `CC=C(C)C(=O)NS(=O)(=O)c1ccc(C(F)(F)F)cn1`, 13.8%. Take `CC(CCc1ccccc1)NC(=O)CNCCCN1CCOCC1` (configuration not stated): the INHIBITION was 32.7%. `CC(C)CCN(C(=O)c1nc(S(C)(=O)=O)n2ccccc12)C1CC1`: the INHIBITION came to 17.165%. With `CO[C@@H]1CN(c2ccccc2)S(=O)(=O)[C@@]12CCN(C(=O)N(C)C)C2` the figure was 51.7%. Consider `O=C1C[C@@H]2[C@H](CCN2Cc2ccco2)N1c1ccsc1`, for which the INHIBITION is reported as 39.3%. For `CCc1nc(CN2CCCN(c3nccs3)CC2)no1`, the INHIBITION amounted to 22.5%. To `Cc1csc2c(C3CCCN(C(=O)CCn4ccnc4)C3)nc(C)n12` (configuration not stated) belongs 57.3%; to `CC(C)NC(=O)N1CCc2ncc(CN3CCOCC3)n2CC1`, 21.6%; to `CC(C)CNC(=O)N1CCC2(CC1)OC(C(N)=O)Cn1ccnc12` (configuration not stated), 39.4%. With `Cc1cc(-c2cc(C3CCOC3)c(C#N)c(N)n2)ccc1Cl` (configuration not stated) the figure was 23.9%; with `CN(C)C(CNC(=O)c1ccc(-n2cnnn2)cc1)c1ccccc1Cl` (configuration not stated), -20.5%; with `CCN(CCO)C(=O)c1cc(Cn2c(C)nc3ccccc32)[nH]n1`, 24.9%.

On to `COC1CC2(CCN(Cc3nccn3C)CC2)C1`, for which the INHIBITION was -43.1%. To `O=C1CCC(=O)c2oc3ccccc3c2N1` belongs -23%. With `CC(=O)N1N=C(c2cccs2)OC1C(=O)NCc1ccc(C)o1` (configuration not stated) the figure was 53%; with `CCOCC(=O)Nc1cc(-c2cccc(F)c2F)n[nH]1`, 10.7%. With `CCCC(=O)Nc1cc(C(=O)NC(C)Cc2ccncc2)ccc1C` (configuration not stated) the figure was 57.5%; with `c1ccc(-c2noc(CN3CCCC(Cn4cncn4)C3)n2)nc1` (configuration not stated), -23.8%; with `CN(Cc1ccncc1)C(CO)c1cccc(F)c1` (configuration not stated), 68.5%.

Take `CCCN1CCN(Cc2cccc(OC(C)C)c2)[C@H]2CS(=O)(=O)C[C@H]21`: the INHIBITION was 40.1%. With `COc1cc2c(cc1OC)C(=O)C(Sc1nnnn1C)C2` (configuration not stated) the figure was 26.4%; with `COCCOCC(=O)Nc1ccnn1-c1ccc(Cl)cc1`, 54.6%; with `O=C1C[C@H]2[C@@H](CCN2C(=O)c2ccccc2)N1CCN1CCOCC1`, 30.1%.

Consider `CN(C)c1ccc(NC(=O)NCc2cccnc2N(C)C)cn1`, for which the INHIBITION was found to be 17.5%. For `Nc1nccc(N2CCCC(CO)(CCOc3ccccc3)C2)n1` (configuration not stated), the INHIBITION is reported as 86.8%. With `Cc1cc(C(=O)N2C[C@H](c3ccccc3)[C@@H](N)C2)c2ccc(F)cc2n1` the figure was 13%; with `CN1[C@@H]2CC[C@H]1CN(C(=O)c1nnc3n1CCCC3)CC2`, -151%. To `CSc1[nH]nc(NC(=O)c2ccccc2)c1C#N` belongs 23.1%. `COc1c(C2CCCN2c2ncnc3sccc23)c(C)nn1C` (configuration not stated): the INHIBITION was 40%. With `O=C([C@@H]1COC[C@H]2CN(c3ccncn3)C[C@H]21)N1CCCCO1` the figure was -11.6%; with `CN1CCN(CCCNC(=O)c2nc3ccccc3c(=O)[nH]2)CC1`, 24.2%. With `CCC(O)CNc1ccc(-c2nc(CC(C)C)no2)cn1` (configuration not stated) the figure was 1.79%. Regarding `Cc1cccc(C2(CNC(=O)CO)CCCC2)c1`, the INHIBITION came to 21.5%. With `Cc1ccc(-c2cc(C(=O)N(C)Cc3noc4c3CCCC4)[nH]n2)s1` the figure was -14.3%. To `COc1ccccc1OCCCc1cncc(C(N)=O)c1` belongs 80.2%; to `Cc1cccc(OCCSCCn2nc3ccccn3c2=O)c1`, 22%; to `COc1ccc(CNCCc2cccc(C(N)=O)c2)cc1C`, 11.8%. With `N#Cc1ccc(OCC(O)CN2CCC(Cn3cccn3)CC2)cc1` (configuration not stated) the figure was 5.7%.

Turning to `Cc1nc(-c2ccco2)ccc1C(=O)NCCCN1CCOCC1`, the INHIBITION was found to be 24.3%.

As for `CC(C)[C@@H]1CN(C(=O)c2ccc3c(c2)CCCO3)C[C@H]1NS(C)(=O)=O`, the INHIBITION is 71.1%. To `CS(=O)(=O)NCC1CCCN(C(=O)COCC2CC2)C1` (configuration not stated) belongs 48.1%.

The record behind these values is ChEMBL document CHEMBL4513216, “Probing the Open Global Health Chemical Diversity Library for Multistage-Active Starting Points for Next-Generation Antimalarials” (ACS Infect Dis, 2020).
